From PubChem BioAssay
The source made the active and inactive calls. Unless noted, how the calls were made is not given here.

Assays:
[1] = tested on: Wnt5a (protein binding on small-molecule microarray); experiment: Wnt5a binders on small-molecule microarray, primary screen, biophysical, 635/667 nm fluorescence (AID 1142); conditions: 635 nm fluorescence, higher = more signal;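 further: fluorescence read at 667 nm with signal to noise per printed feature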
[2] = cell viability in Huh7 cells, primary screen, cytotoxicity control for HCV replication inhibitor project, CellTiter-Glo luminescence, basal, 48 h (AID 1143); conditions: Huh7 HCV replicon, higher = more signal, called active from +8 up or from −8 down;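 further: Huh7 hepatoma cells carrying a hepatitis C replication reporter with no stimulus; test concentration not given here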
[3] = P. aeruginosa biofilm formation inhibitors, primary screen, PAO1 strain, BacTiter-Glo luminescence, LB-PBS (AID 1144); conditions: 12 h, higher = more signal
[4] = CREB reporter modulators without forskolin, primary screen, cell-based, PC12, CRE-LacZ reporter, unstimulated (AID 1145); conditions: no forskolin, luminescence, 4.5 h, higher = more signal, called active from +8 up or from −8 down
[5] = CREB reporter modulators under forskolin, primary screen, cell-based, PC12, CRE-LacZ reporter, forskolin-stimulated (AID 1146); conditions: luminescence, 4.5 h, higher = more signal, called active from +8 up or from −8 down;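 further: PC12 cells with 6xCRE LacZ reporter stimulated by forskolin 10 µM; beta-galactosidase reporter signal reflecting CREB driven transcription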
[6] = target: Streptavidin (Streptomyces avidinii) (UniProt P22629); experiment: streptavidin binders on small-molecule microarray, primary screen, artefact control for SMM compound annotation, biophysical, 635/667 nm fluorescence (AID 1147); conditions: streptavidin binding, higher = more signal;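 further: signal reflects streptavidin binding to arrayed compounds as a control protein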
Sequence of Streptavidin (Streptomyces avidinii) (P22629 whole entry, looked up): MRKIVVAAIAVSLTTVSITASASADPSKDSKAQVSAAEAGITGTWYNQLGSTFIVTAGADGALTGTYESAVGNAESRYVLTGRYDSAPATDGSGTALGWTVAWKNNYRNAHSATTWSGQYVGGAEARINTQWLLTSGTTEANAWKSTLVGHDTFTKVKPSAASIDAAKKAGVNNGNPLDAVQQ

[7] = small-molecule binders of probe aInhba, primary screen, biochemical, small-molecule microarray, 635/667 nm fluorescence (AID 1148); conditions: higher = more signal;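 further: score merges 667nm spot fluorescence with signal-to-noise for antibody binding to printed compounds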
[8] = target: Torsin-1A (Homo sapiens) (UniProt O14656); experiment: torsin A binders from cell lysate, primary screen, small-molecule microarray, wild-type, 635/667 nm (AID 1149); conditions: COS7 hTOR1A-WT lysate, 635 nm fluorescence, higher = more signal
Sequence of Torsin-1A (Homo sapiens) (O14656 whole entry, looked up): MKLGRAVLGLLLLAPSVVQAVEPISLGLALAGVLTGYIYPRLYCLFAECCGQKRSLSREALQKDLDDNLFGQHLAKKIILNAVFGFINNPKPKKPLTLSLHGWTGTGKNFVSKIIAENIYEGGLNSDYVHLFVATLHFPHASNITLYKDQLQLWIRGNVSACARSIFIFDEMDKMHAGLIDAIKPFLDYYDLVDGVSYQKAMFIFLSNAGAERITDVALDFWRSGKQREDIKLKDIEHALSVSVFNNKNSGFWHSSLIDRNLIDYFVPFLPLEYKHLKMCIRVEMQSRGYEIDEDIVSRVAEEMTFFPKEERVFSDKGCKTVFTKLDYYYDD

[9] = target: Torsin-1A (Homo sapiens) (UniProt O14656); experiment: small-molecule binders of mutant TOR1A in lysate, primary screen, cell lysate, small-molecule microarray, COS7 lysate, 635/667 nm fluorescence (AID 1150); conditions: COS7 hTOR1A mutant lysate, 635 nm fluorescence, higher = more signal;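 further: score pools 667 nm emission and signal to noise measuring lysate protein binding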
[10] = tested on: Sonic hedgehog protein (Shh); experiment: small-molecule binders of Shh protein, primary screen, biochemical, small-molecule microarray, 635/667 nm fluorescence (AID 1151); conditions: small-molecule microarray binding, 635 nm fluorescence; higher = more signal;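 further: Shh protein binding to compounds spotted on small-molecule microarray slides; score combines spot fluorescence intensity with signal-to-noise across triplicate slides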
[11] = E. coli DRC41 culture turbidity changes, primary screen, E. coli filamentation inducer project, strain DRC41, OD650, 48 h (AID 1152);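 further: E. coli MC1000 strain DRC41 lacking acrAB efflux pump and sulA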; conditions: E. coli DRC41 (acrAB sulA), higher = more signal, called active from +8 up or from −8 down
[12] = small-molecule binders of probe aLefty1, primary screen, biochemical, small-molecule microarray, 635/667 nm fluorescence (AID 1153); conditions: higher = more signal;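 further: score merges spot fluorescence with signal-to-noise ratio from the scanned slide images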
[13] = PSAC antagonists in infected red cells, primary screen, cell-based, P. falciparum Indochina, OD700, 1 h (AID 1154); conditions: P. falciparum Indochina infected RBC osmotic lysis, higher = more signal, called active from +8 up or from −8 down
[14] = PSAC antagonists in infected red cells, primary screen, cell-based, P. falciparum Indochina, OD700, 2 h (AID 1155);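 further: lysis reports solute entry through the parasite surface anion channel PSAC; channel blockers reduce lysis of infected cells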; conditions: P. falciparum Indochina infected erythrocytes, osmotic lysis OD700; higher = more signal, called active from +8 up or from −8 down
[15] = osmotic lysis modulators in infected erythrocytes, primary screen, PSAC antagonist project, cell-based, P. falciparum Indochina, OD700, 3 h (AID 1156); conditions: higher = more signal, called active from +8 up or from −8 down
[16] = PSAC antagonists in infected red cells, primary screen, cell-based, P. falciparum Indochina, OD700, 18 h (AID 1157); conditions: P. falciparum Indochina infected erythrocytes, osmotic lysis OD700, 18 h; higher = more signal, called active from +8 up or from −8 down
[17] = modulators of S6 phosphorylation in cells, primary screen, cell-based, A549, cytoblot, luminescence, serum-stimulated (AID 1158); conditions: A549 phospho-S6 cytoblot, 5 h, higher = more signal;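 further: serum-stimulated A549 lung adenocarcinoma cells; signal is phosphorylated S6 detected by cytoblot immunostaining with HRP secondary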
[18] = target: NADPH oxidase 2 (Homo sapiens) (UniProt P04839); experiment: NOX2-dependent H2O2 signal modulators, primary screen, NOX inhibitor project, cell-based, HEK293-NOX2, PMA-stimulated, Amplex Red fluorescence (AID 1159); conditions: 45 min, higher = more signal, called active from +8 up or from −8 down; further: test concentration not given here
Sequence of NADPH oxidase 2 (Homo sapiens) (P04839 whole entry, looked up): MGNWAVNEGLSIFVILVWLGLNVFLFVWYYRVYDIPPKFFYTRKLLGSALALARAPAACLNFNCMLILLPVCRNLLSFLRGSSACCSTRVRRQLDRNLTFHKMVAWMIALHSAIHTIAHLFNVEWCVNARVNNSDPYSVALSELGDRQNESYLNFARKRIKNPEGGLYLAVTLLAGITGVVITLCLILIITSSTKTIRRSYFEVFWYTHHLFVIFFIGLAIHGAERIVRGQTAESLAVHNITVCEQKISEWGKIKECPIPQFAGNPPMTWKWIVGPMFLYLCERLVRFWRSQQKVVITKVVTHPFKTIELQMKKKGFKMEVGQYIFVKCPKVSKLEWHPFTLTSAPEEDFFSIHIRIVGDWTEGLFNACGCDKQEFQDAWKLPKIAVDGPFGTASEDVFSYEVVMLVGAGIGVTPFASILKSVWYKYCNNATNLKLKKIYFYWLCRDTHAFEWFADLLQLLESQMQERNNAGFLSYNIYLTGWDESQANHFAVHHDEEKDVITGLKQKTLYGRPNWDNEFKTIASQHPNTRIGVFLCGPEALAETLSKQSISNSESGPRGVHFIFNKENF

[19] = target: NADPH oxidase 4 (Homo sapiens) (UniProt Q9NPH5); experiment: NOX4-dependent H2O2 signal modulators, primary screen, NOX inhibitor project, cell-based, HEK293-NOX4, tetracycline-induced, Amplex Red fluorescence (AID 1160); conditions: 45 min, higher = more signal, called active from +8 up or from −8 down
Sequence of NADPH oxidase 4 (Homo sapiens) (Q9NPH5 whole entry, looked up): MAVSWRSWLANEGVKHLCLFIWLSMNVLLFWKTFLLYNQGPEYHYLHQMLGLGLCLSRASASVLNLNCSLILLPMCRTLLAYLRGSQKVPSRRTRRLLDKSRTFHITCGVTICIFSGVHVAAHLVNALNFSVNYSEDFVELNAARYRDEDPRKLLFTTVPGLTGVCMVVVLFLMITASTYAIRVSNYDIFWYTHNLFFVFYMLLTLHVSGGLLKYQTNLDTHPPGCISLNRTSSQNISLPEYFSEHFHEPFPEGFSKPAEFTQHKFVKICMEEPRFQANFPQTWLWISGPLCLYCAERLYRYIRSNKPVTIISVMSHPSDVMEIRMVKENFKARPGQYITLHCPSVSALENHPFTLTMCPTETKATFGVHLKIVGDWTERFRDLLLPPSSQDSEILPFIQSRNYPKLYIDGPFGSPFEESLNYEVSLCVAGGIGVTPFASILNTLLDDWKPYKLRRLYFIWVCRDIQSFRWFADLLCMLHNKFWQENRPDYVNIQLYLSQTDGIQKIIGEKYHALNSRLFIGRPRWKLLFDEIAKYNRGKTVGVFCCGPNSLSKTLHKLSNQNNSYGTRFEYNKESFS

[20] = target: NADPH oxidase 5 (Homo sapiens) (UniProt Q96PH1); experiment: NOX5-dependent H2O2 signal modulators, primary screen, NOX inhibitor project, cell-based, HEK293-NOX5, Amplex Red fluorescence (AID 1161); conditions: HEK293-NOX5, ionomycin, 45 min, higher = more signal
Sequence of NADPH oxidase 5 (Homo sapiens) (Q96PH1 whole entry, looked up): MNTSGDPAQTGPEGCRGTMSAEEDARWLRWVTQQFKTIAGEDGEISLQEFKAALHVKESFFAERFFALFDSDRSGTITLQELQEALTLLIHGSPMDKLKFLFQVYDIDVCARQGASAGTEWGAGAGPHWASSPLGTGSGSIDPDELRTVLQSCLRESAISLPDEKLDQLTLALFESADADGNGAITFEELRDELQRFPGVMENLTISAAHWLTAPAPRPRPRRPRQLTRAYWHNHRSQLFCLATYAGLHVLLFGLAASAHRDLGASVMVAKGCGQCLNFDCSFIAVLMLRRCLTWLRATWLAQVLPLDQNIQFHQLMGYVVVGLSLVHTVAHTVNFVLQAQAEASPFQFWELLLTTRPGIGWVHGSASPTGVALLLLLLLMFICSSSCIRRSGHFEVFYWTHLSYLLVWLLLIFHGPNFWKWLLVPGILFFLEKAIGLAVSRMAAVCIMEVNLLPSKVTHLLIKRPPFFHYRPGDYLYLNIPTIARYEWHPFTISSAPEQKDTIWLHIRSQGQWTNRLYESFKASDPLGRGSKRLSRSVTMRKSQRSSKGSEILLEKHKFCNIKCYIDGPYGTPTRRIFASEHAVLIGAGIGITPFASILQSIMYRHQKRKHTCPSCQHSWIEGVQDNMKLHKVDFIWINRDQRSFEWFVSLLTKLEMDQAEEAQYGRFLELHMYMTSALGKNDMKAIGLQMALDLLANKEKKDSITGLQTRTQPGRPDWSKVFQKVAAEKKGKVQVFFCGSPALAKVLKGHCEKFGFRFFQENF

SMILES	composite z-score [1]	z-score [2]	z-score [3]	z-score [4]	z-score [5]	composite z-score [6]	composite z-score [7]	composite z-score [8]	composite z-score [9]	composite z-score [10]	z-score [11]	composite z-score [12]	z-score [13]	z-score [14]	z-score [15]	z-score [16]	z-score [17]	z-score [18]	z-score [19]	z-score [20]
CS(=O)(=O)CCOC(=O)C1=CC(CCCO)=CC(C2CC2)N(Cc2cccc(OC(F)(F)F)c2)C=C1C(=O)OCCS(C)(=O)=O (stereo not given)	0.0607	-1.21 (inactive)	0.154 (inactive)	4.86 (inactive)	0.0235 (inactive)	-0.358	0.0082	1.29	2.13	0.186	-1.07 (inactive)	0.0392	2.65 (inactive)	0.404 (inactive)	-0.352 (inactive)	0.675 (inactive)	-0.662	0.944 (inactive)	0.19 (inactive)	-1.29
COCCOC(=O)N1C(=O)[C@@]2(c3cc(C#CCNC(N)=O)ccc31)[C@H](c1ccc(OCCO)cc1)N1[C@H](c3ccccc3)[C@H](c3ccccc3)OC(=O)[C@H]1[C@@H]2C(=O)NC[C@H](O)c1ccccc1	0.423	-0.441 (inactive)	-0.498 (inactive)	-1.56 (inactive)	-0.567 (inactive)	0.904	0.111	0.367	0.792	1.27	0.402 (inactive)	0.119	1.65 (inactive)	1.1 (inactive)	0.624 (inactive)	0.457 (inactive)	-0.144	2.22 (inactive)	1.06 (inactive)	-0.137
CN1C(=O)[C@@]2(Cc3ccccc3)N=C(c3ccc(OCCCO)cc3)O[C@H]2c2ccccc21	0.634	-4.44 (inactive)	-0.458 (inactive)	1.04 (inactive)	-1.67 (inactive)	0.0831	0.382	0.266	-0.0779	1.45	-0.0237 (inactive)	0.501	31.8 (active)	30.4 (active)	2.93 (inactive)	2.65 (inactive)	0.385	-1.74 (inactive)	0.151 (inactive)	-1.64
CC1CC/C=C\[C@H]2OC34C=CCN(CCN5CCOCC5)C(=O)[C@H]3N(C(C)CO)C(=O)[C@@H]4C2C(=O)O1 (stereo not given in full)	-0.409	0.181 (inactive)	0.156 (inactive)	-0.0778 (inactive)	-0.0178 (inactive)	-1.16	-0.0933	-1.72	-1.58	1.41	-0.197 (inactive)	-0.147	0.77 (inactive)	-0.306 (inactive)	0.753 (inactive)	0.233 (inactive)	0.0656	0.801 (inactive)	-0.323 (inactive)	1.58
COCCOC(=O)N1C(=O)[C@@]2(c3cc(C#CCC(C(=O)OC)C(=O)OC)ccc31)[C@H](C(=O)NC[C@H](O)c1ccccc1)[C@H]1C(=O)O[C@H](c3ccccc3)[C@H](c3ccccc3)N1[C@@H]2c1ccc(OCCO)cc1	-0.157	-1.01 (inactive)	0.366 (inactive)	0.895 (inactive)	-0.102 (inactive)	0.688	-0.0804	-0.012	0.367	1.69	0.0789 (inactive)	-0.118	7.02 (inactive)	2.02 (inactive)	0.53 (inactive)	1.12 (inactive)	-0.273	1.41 (inactive)	0.805 (inactive)	0.938
COC(=O)[C@@]1(Cc2ccc(F)cc2)[C@H]2c3cc(C(=O)N4CCCC4)n(CC4CC4)c3C[C@H]2CN1C(=O)c1ccccc1	0.0479	-2.61 (inactive)	0.197 (inactive)	0.972 (inactive)	-0.451 (inactive)	1.86	0.74	0.111	1.03	0.377	-1.37 (inactive)	1.56	2.89 (inactive)	0.0582 (inactive)	0.454 (inactive)	0.666 (inactive)	0.516	0.0286 (inactive)	-1.62 (inactive)	-0.81
O=C1O[C@H](c2ccccc2)[C@H](c2ccccc2)N2[C@H]1[C@@H](C(=O)N1CCCCCCC1)[C@]1(C(=O)Nc3ccc(C#CC4(O)CCCCCC4)cc31)[C@H]2c1ccc(O)cc1	1.19	-3.1 (inactive)	-0.555 (inactive)	-0.168 (inactive)	-0.219 (inactive)	2.76	1.77	1.13	1.49	1.45	0.507 (inactive)	2.47	0.839 (inactive)	0.222 (inactive)	1.34 (inactive)	0.491 (inactive)	0.148	1.33 (inactive)	0.803 (inactive)	1.17
COCC(=C=CC[C@H](O)c1cccc(OCCO)c1)C[C@H](O)COCc1ccccc1	0.191	-0.33 (inactive)	-0.218 (inactive)	5.03 (inactive)	1.74 (inactive)	-0.599	0.264	2.41	1.31	1.28	-0.0371 (inactive)	0.213	9.2 (active)	1.07 (inactive)	0.307 (inactive)	0.404 (inactive)	-0.234	-0.436 (inactive)	-0.797 (inactive)	-1.39
C[C@]1(C(=O)O)c2ccccc2C(=O)N(Cc2ccc(OC(F)(F)F)cc2)[C@H]1c1ccc(CO)cc1	0.386	-0.17 (inactive)	-0.526 (inactive)	0.118 (inactive)	-0.48 (inactive)	-0.129	0.053	0.45	0.522	-0.261	0.026 (inactive)	0.227	3.93 (inactive)	0.789 (inactive)	0.503 (inactive)	0.18 (inactive)	-0.115	0.948 (inactive)	0.41 (inactive)	-0.52
